The test system of the assay is V-C8 (BRCA2-deficient hamster cells). Briefly: normalised cell viability (fraction of plate median); higher = more viable cells (less toxic). As to conditions: 5 µM. Summed up: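 Library drugs, held as 10 mM stocks in DMSO, were diluted to 5 μM in 100 μl medium and added to 96-well plates of V-C8 hamster cells, either lacking BRCA2 or with BRCA2 restored, 24 h after seeding. Plates ran for 3 days (screen 1) or 6 days (screen 2), alongside solvent-only wells. Viability came from a resazurin readout, median-plate normalised, as the mean of triplicate wells.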

Counter-ions that a name gives are not always drawn. ± gives the standard deviation of the averaged measurements. The full ranking holds about 1,300 compounds; the median of “normalised cell viability” is about 1, and the lowest 2% start at about 0.14. The full list was thinned out, with the lowest values kept by preference.

On to `COc1cc([C@@H]2c3cc4c(cc3[C@H](O)[C@H]3COC(=O)[C@H]23)OCO4)cc(OC)c1OC` [Podophyllotoxin], for which the normalised cell viability turned out to be 0.126 ± 0.01 (treatment time: 3 days) and 0.143 ± 0.0037 (treatment time: 6 days).
`C[C@@H]1O[C@@H](O[C@@H]2C=C3CC[C@@H]4[C@H](CC[C@]5(C)[C@@H](c6ccc(=O)oc6)CC[C@]45O)[C@@]3(C)CC2)[C@H](O)[C@H](O)[C@H]1O` [Proscillaridin A] showed a normalised cell viability (treatment time: 3 days) of 0.945 ± 0.013 and a normalised cell viability (treatment time: 6 days) of 0.908 ± 0.11.
For `CN1C[C@H](C(=O)N[C@]2(C)O[C@@]3(O)[C@@H]4CCCN4C(=O)[C@H](Cc4ccccc4)N3C2=O)C[C@@H]2c3cccc4[nH]cc(c34)C[C@H]21` [Dihydroergotamine tartrate], the normalised cell viability by setting is: (treatment time: 3 days) 1.06 ± 0.024; (treatment time: 6 days) 1.02 ± 0.12.
For `NC(=O)OCCCc1ccccc1` [Phenprobamate], the normalised cell viability was found to be 1.14 ± 0.049 (treatment time: 3 days) and 1.08 ± 0.15 (treatment time: 6 days).
Turning to `C[C@H](N)[C@H](O)c1ccc(O)c(O)c1` [Levonordefrin], the normalised cell viability (treatment time: 3 days) came to 1.05 ± 0.05 and the normalised cell viability (treatment time: 6 days) is 1.02 ± 0.028.
The like results for `CCN(C(C)=O)c1cccc(-c2ccnc3c(C#N)cnn23)c1` [Zaleplon] were, in that order, 1.13 ± 0.075 and 0.981 ± 0.063.
As for `C=C(C)[C@@H]1[C@H]2OC(=O)[C@@H]1[C@]1(O)C[C@H]3O[C@]34C(=O)O[C@H]2[C@]14C` [Picrotoxinin], the normalised cell viability runs as follows: (treatment time: 3 days) 1.007 ± 0.0066; (treatment time: 6 days) 1.11 ± 0.061.
Consider `C[C@]12C[C@H]3S[C@H]3C[C@@H]1CC[C@@H]1[C@@H]2CC[C@]2(C)[C@@H](O)CC[C@@H]12` [Epitiostanol], for which the normalised cell viability came to 1.04 ± 0.012 (treatment time: 3 days) and 1.033 ± 0.01 (treatment time: 6 days).
In turn, `COc1ccc(CCN2CCC(Nc3nc4ccccc4n3Cc3ccc(F)cc3)CC2)cc1` [Astemizole] came in with a normalised cell viability (treatment time: 3 days) of 0.13 ± 0.0054 and a normalised cell viability (treatment time: 6 days) of 0.099 ± 0.003.
For `CC1OC(OC2/C=C/C=C/C=C/C=C/CC/C=C/C=C/[C@H](C)[C@@H](O)[C@@H](C)[C@H](C)OC(=O)CC(O)CC(O)CC(O)CCC(O)C(O)C[C@]3(O)CC(O)C(C(=O)O)C(C2)O3)C(O)C(N)C1O` (stereo not given in full) [Nystatine] the same measures were 1.06 ± 0.055 and 0.905 ± 0.084.
The like results for `CCC(C)C1O[C@]2(C=C[C@@H]1C)C[C@@H]1CC(C/C=C(\C)[C@@H](OC3C[C@H](OC)[C@@H](OC4C[C@H](OC)[C@@H](O)[C@H](C)O4)[C@H](C)O3)[C@@H](C)/C=C/C=C3\COC4[C@H](O)C(C)=CC(C(=O)O1)[C@]34O)O2` (stereo not given in full) [Avermectin B1a] were, in that order, 0.486 ± 0.016 and 0.475 ± 0.052.
In the case of `CN1C[C@H](CNC(=O)OCc2ccccc2)C[C@@H]2c3cccc4c3c(cn4C)C[C@H]21` [Metergoline], the normalised cell viability is 0.1447 ± 0.00066 (treatment time: 3 days) and 0.133 ± 0.017 (treatment time: 6 days).
As to `CN[C@@H]1[C@@H](O)[C@@H](O[C@@H]2[C@@H](O)[C@H](O[C@H]3O[C@H](CN)CC[C@H]3N)[C@@H](N)C[C@H]2N)OC[C@]1(C)O.CN[C@@H]1[C@@H](O)[C@@H](O[C@@H]2[C@@H](O)[C@H](O[C@H]3O[C@H]([C@@H](C)N)CC[C@H]3N)[C@@H](N)C[C@H]2N)OC[C@]1(C)O.CN[C@@H]1[C@@H](O)[C@@H](O[C@@H]2[C@@H](O)[C@H](O[C@H]3O[C@H]([C@@H](C)NC)CC[C@H]3N)[C@@H](N)C[C@H]2N)OC[C@]1(C)O` [Gentamicine sulfate], the normalised cell viability reads like this: (treatment time: 3 days) 0.961 ± 0.029; (treatment time: 6 days) 0.955 ± 0.039.
For `C(#CCN1CCCC1)CN1CCCC1` [Tremorine dihydrochloride] the same measures were 1.09 ± 0.065 and 1.08 ± 0.06.
Turning to `C[N+]1(C)CCCC(OC(=O)C(O)(c2ccccc2)c2ccccc2)C1` (stereo not given) [Mepenzolate bromide], the normalised cell viability came out at 0.974 ± 0.054 (treatment time: 3 days) and 1.08 ± 0.059 (treatment time: 6 days).
As for `C[N+](C)(C)CCCCCCCCCC[N+](C)(C)C` [Decamethonium bromide], the normalised cell viability was found to be 1.18 ± 0.34 (treatment time: 3 days) and 1.019 ± 0.0077 (treatment time: 6 days).
Turning to `Fc1ccc(C(OCCN2CCN(CCCc3ccccc3)CC2)c2ccc(F)cc2)cc1`, the normalised cell viability is, setting by setting: (treatment time: 3 days) 0.159 ± 0.0052; (treatment time: 6 days) 0.182 ± 0.012.
In the case of `CC(C)(C)NCC(O)c1ccccc1Cl` (stereo not given) [Tulobuterol], the normalised cell viability was 1.07 ± 0.015 (treatment time: 3 days) and 1.05 ± 0.086 (treatment time: 6 days).
The like results for `CCCCCC[C@H]1C(=O)O[C@H](C)[C@H](NC(=O)c2cccc(NC=O)c2O)C(=O)O[C@@H](C)[C@@H]1OC(=O)CC(C)C` [Antimycin A] were, in that order, 0.152 ± 0.0026 and 0.12 ± 0.011.
For `C[N+]1(C)[C@@H]2CC[C@H]1C[C@@H](OC(=O)C(CO)c1ccccc1)C2` (stereo not given in full) [Methylatropine nitrate] the same measures were 1.11 ± 0.021 and 1.15 ± 0.091.
The like results for `C[N+]1([O-])[C@@H]2C[C@@H](OC(=O)[C@H](CO)c3ccccc3)C[C@H]1[C@@H]1O[C@@H]12` (stereo not given in full) [Scopolamin-N-oxide hydrobromide] were, in that order, 0.997 ± 0.074 and 0.945 ± 0.092.
Turning to `CO[C@]12C[C@@H](COC(=O)c3cncc(Br)c3)CN(C)[C@@H]1Cc1cn(C)c3cccc2c13` [Nicergoline], the normalised cell viability amounted to 0.886 ± 0.074 (treatment time: 3 days) and 0.994 ± 0.033 (treatment time: 6 days).
For `COc1ccc(CN2CCNCC2)c(OC)c1OC` [Trimetazidine dihydrochloride] the same measures were 1.05 ± 0.06 and 1.06 ± 0.023.
For `C=CCC1(CC(C)C)C(=O)NC(=O)NC1=O` [Butalbital] the same measures were 1.1 ± 0.031 and 1.079 ± 0.0048.
For `C[C@@H]1C[C@@H]([C@H](O)CC2CC(=O)NC(=O)C2)C(=O)[C@@H](C)C1` [Cycloheximide] the same measures were 0.132 ± 0.0063 and 0.142 ± 0.0068.
In the case of `CC[C@@]1(O)C(=O)OCc2c1cc1n(c2=O)Cc2cc3ccccc3nc2-1` [Camptothecine (S,+)], the normalised cell viability runs as follows: (treatment time: 3 days) 0.148 ± 0.0039; (treatment time: 6 days) 0.109 ± 0.008.
For `CC[C@@]1([C@@H]2O[C@@H]([C@H]3O[C@@](O)(CO)[C@H](C)C[C@@H]3C)C[C@@H]2C)CC[C@H]([C@]2(C)CC[C@]3(C[C@H](O)[C@@H](C)[C@@H]([C@@H](C)[C@@H](OC)[C@H](C)C(=O)O)O3)O2)O1` [Monensin sodium salt] the same measures were 0.156 ± 0.0082 and 0.128 ± 0.0063.
Consider `Oc1cc(Cl)ccc1Oc1ccc(Cl)cc1Cl` [Triclosan], for which the normalised cell viability runs as follows: (treatment time: 3 days) 0.974 ± 0.022; (treatment time: 6 days) 1 ± 0.02.
The like results for `C=C1[C@@H]2CC[C@H]3[C@]4(C)C[C@H](O[C@@H]5O[C@H](CO)[C@@H](OS(=O)(=O)O)[C@H](OS(=O)(=O)O)[C@H]5OC(=O)CC(C)C)C[C@@H](C(=O)O)[C@H]4CC[C@]3(C2)[C@@H]1O` [Atractyloside potassium salt] were, in that order, 1.05 ± 0.051 and 1.09 ± 0.079.
The like results for `C[C@]12CC[C@H]3[C@@H](CCC4=CC(=O)CC[C@@H]43)[C@@H]1CC[C@@H]2O` [Nandrolone] were, in that order, 0.993 ± 0.11 and 1.02 ± 0.028.
The like results for `S=C(NC1CCCCC1)N1CCC(c2cnc[nH]2)CC1` [Thioperamide maleate] were, in that order, 1 ± 0.018 and 1.02 ± 0.014.
Consider `CCN[C@@H](C)Cc1cccc(C(F)(F)F)c1` [Dexfenfluramine hydrochloride], for which the normalised cell viability amounted to 0.908 ± 0.092 (treatment time: 3 days) and 1.02 ± 0.074 (treatment time: 6 days).
Take `O=C(CCCN1CCC(n2c(=O)[nH]c3ccccc32)CC1)c1ccc(F)cc1` [Benperidol]: the normalised cell viability was found to be 0.93 ± 0.029 (treatment time: 3 days) and 0.969 ± 0.083 (treatment time: 6 days).
The like results for `NCC(O)c1ccc(O)cc1` (racemic) [(+,-)-Octopamine hydrochloride] were, in that order, 1.02 ± 0.083 and 1.1 ± 0.083.
As to `CN1CCN(C(=O)OC2c3nccnc3C(=O)N2c2ccc(Cl)cn2)CC1` (stereo not given) [Zopiclone], the normalised cell viability was determined as 1.11 ± 0.05 (treatment time: 3 days) and 1.04 ± 0.061 (treatment time: 6 days).
The like results for `C[C@]12CC[C@@H]3c4ccc(OC(=O)N(CCCl)CCCl)cc4CC[C@H]3[C@@H]1CC[C@@H]2O` [Estramustine] were, in that order, 0.175 ± 0.019 and 0.213 ± 0.013.
For `C[C@]12CCC(=O)C=C1CC[C@@H]1[C@@H]2C(=O)C[C@]2(C)C(=O)CC[C@@H]12` [Adrenosterone], the normalised cell viability stood at 1.19 ± 0.085 (treatment time: 3 days) and 1.11 ± 0.017 (treatment time: 6 days).
As to `C[CH2][Hg][S]c1ccccc1C(=O)[O-].[Na+]` [Thimerosal], the normalised cell viability runs as follows: (treatment time: 3 days) 0.0995 ± 0.0026; (treatment time: 6 days) 0.126 ± 0.0061.
For `C[C@]12Cc3c[nH]nc3C[C@@H]1CC[C@@H]1[C@@H]2CC[C@@]2(C)[C@H]1CC[C@]2(C)O` [Stanozolol] the same measures were 1.07 ± 0.064 and 1.06 ± 0.036.
The like results for `CCC1(C)CC(=O)NC(=O)C1` [Bemegride] were, in that order, 0.925 ± 0.075 and 1.06 ± 0.055.

(Values after the supplement of paper PMC6609913.)
